Mcl1-Bid inh: Mcl-1/Bid binding inhibitors, primary screen, biochemical, TR-FRET, 1536-well. Induced myeloid leukemia cell differentiation protein Mcl-1 (Homo sapiens), Q07820. TR-FRET Mcl-1/Bid-Dy647 peptide binding. inhibition, % at 21.7 µM. hit rate 0.97% among 220,000;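 active = compounds that cut the binding signal by more than half at the single screening dose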;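 note: His-tagged Mcl-1 with europium anti-His antibody binding Bid BH3 peptide; 0% = Mcl-1 plus peptide wells and 100% = peptide-only wells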
Target sequence (Q07820 whole entry, looked up): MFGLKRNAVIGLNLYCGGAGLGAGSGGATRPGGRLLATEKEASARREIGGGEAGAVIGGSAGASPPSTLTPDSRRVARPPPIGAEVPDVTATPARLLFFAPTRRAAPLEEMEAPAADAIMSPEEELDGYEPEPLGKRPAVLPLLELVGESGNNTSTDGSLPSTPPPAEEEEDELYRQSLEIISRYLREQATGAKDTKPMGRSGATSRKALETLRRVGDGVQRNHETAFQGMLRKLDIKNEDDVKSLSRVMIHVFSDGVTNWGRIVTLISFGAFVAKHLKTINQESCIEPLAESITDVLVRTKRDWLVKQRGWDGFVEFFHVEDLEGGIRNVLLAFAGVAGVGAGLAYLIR
Bim-Mcl-1: inhibitors of Bim peptide binding to Mcl-1, primary screen, biochemical, bead-based flow cytometry, multiplex; Bim peptide-Mcl-1 binding; inhibition, % at 10 µM; hit rate 0.1% among 190,000; AID 1009, 2008; in the data active = inhibition above about 40%;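 note: 0% = no compound tracer wells and 100% = peptide blocker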
MCL1-BIM inh: inhibitors of MCL1 binding to BIM-BH3, primary screen, biochemical, fluorescence polarization; Induced myeloid leukemia cell differentiation protein Mcl-1 (Homo sapiens), Q07820; GST-MCL1 / FITC-Bim-BH3 fluorescence polarization; inhibition, % at 10.9 µM; hit rate 0.68% among 320,000; AID 2057, 2009;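 active = inhibition above the mean inhibition of all tested compounds plus 3 SD, set per campaign, cut at about 40% in these data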;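 note: 0% = DMSO wells and 100% = unlabeled Bim-BH3 peptide control; higher means more loss of mP so more displacement of Bim peptide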
Mcl1 Noxa PPI: Mcl-1/Noxa binding inhibitors, primary screen, biochemical, TR-FRET, 1536-well. AID 1022, 2008. inhibition, % at 21.7 µM. TR-FRET Mcl-1/Noxa peptide binding, 2 h. hit rate 1.5% among 220,000;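 active = compounds that cut the protein-peptide binding signal by more than 50% relative to plate controls in a single-dose test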;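 note: His-tagged Mcl-1 with rhodamine Noxa BH3 peptide and terbium anti-His antibody; 0% = Mcl-1 plus Noxa peptide wells and 100% = peptide-only wells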
BCLXL inh confirm: Bcl-xL inhibitors blocking Bim BH3 binding, confirmation, counter-screen for MCL1 inhibitor project, biochemical, fluorescence polarization; shares compounds with MCL1-BIM inh; GST-Bcl-xL / FITC-Bim BH3 peptide FP binding; inhibition, % at 10.9 µM; hit rate 54% among 1,700;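 active = inhibition above a cutoff equal to the mean inhibition of all tested compounds plus 3 SD, cut at about 30% in these data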;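 note: 0% = DMSO wells and 100% = unlabeled Bim BH3 control peptide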
Target sequence (Q07817 whole entry, looked up): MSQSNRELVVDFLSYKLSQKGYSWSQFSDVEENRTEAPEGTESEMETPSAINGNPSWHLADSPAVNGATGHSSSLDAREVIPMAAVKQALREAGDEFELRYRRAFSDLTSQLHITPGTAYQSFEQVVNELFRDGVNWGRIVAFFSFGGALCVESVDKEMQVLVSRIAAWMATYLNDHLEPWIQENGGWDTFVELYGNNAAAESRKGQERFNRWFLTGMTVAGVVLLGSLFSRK
MCL1 BIM confirm: inhibitors of MCL1 binding to BIM-BH3, confirmation, biochemical, fluorescence polarization, triplicate; shares compounds with MCL1-BIM inh; GST-MCL1 / FITC-Bim-BH3 fluorescence polarization; inhibition, % at 10.9 µM; hit rate 61% among 1,700;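 active = inhibition above the average of all tested compounds plus 3 SD, cut at about 40% in these data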;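 note: 0% = DMSO wells and 100% = unlabeled Bim-BH3 control peptide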
* hit, by the source's call; · = not tested or not shown; + = active, no number. In the library only some 2% were active in any assay of this set; here they are far more common.

SMILES	Mcl1-Bid inh	Bim-Mcl-1	MCL1-BIM inh	Mcl1 Noxa PPI	BCLXL inh confirm	MCL1 BIM confirm
CC(C)C[C@H]1C(=O)N2CCC[C@H]2[C@]2(O)O[C@](NC(=O)[C@@H]3C=C4c5cccc6[nH]cc(c56)C[C@H]4N(C)C3)(C(C)C)C(=O)N12	·	·	+	·	93*	114*
COc1ccccc1CCNC(=O)CCC(=O)N1CC2C[C@@H](C1)Cn1c2cccc1=O	·	·	5	·	·	·
CC(C)CNC(=O)c1c(N)n(Cc2ccco2)c2nc3ccccc3nc12	33	1	23	87*	·	·
Oc1ccc2c3c1O[C@H]1c4[nH]c5ccccc5c4C[C@@]4(O)[C@@H](C2)N(CC2CC2)CC[C@]314	·	·	3	·	·	·
CN(C)C1C(=O)C(C(N)=O)=C(O)C2(O)C(=O)C3=C(O)c4c(O)cccc4C(C)(O)C3C(O)C12 (stereo unspecified)	·	·	105*	·	33*	84*
CCN(CC)C(=O)c1ccc(NC(=O)COc2ccccc2F)cc1	-13	0	-1	1	·	·
Cc1cccc(N2C(=O)NC(=O)/C(=C/c3ccc([N+](=O)[O-])o3)C2=O)c1	28	-2	48*	72*	·	·
S=P(NC1CCCCC1)(N1CC1)N1CC1	4	·	48*	7	·	·
O=c1c2ccccc2nc(CNCc2ccco2)n1-c1ccc(F)cc1	-57	-4	-8	-11	·	·
COc1ccc2c(c1O)-c1c(OC)c(OC)cc3c1[C@H](C2)N(C)CC3	·	·	3	·	·	·
COC(=O)C1=C(c2ccc(F)cc2F)C[C@@H]2CC[C@H]1N2C(=O)NCCOc1ccccc1Cl	·	·	-3	·	·	·
CC(C)CN(CC(C)C)c1ccc(C=C2C(=O)NC(=S)NC2=O)cc1[N+](=O)[O-]	-37	-3	70*	-19	42*	97*
C=CCn1c(O)c(C(C)=NC2CCN(Cc3ccccc3)CC2)c(=O)[nH]c1=O	-25	·	8	-22	·	·
C[n+]1c2ccccc2nc2ccc(NCCO)cc21	·	·	82*	·	78*	84*
CCCN1CCc2cccc3c2[C@H]1Cc1ccc(O)c(O)c1-3	·	·	46*	·	54*	85*
COC(=O)C1C=C2c3cccc4[nH]cc(c34)CC2N(C)C1 (stereo unspecified)	-36	·	·	46	·	·
CC(=O)N(C1=NCCCS1)c1ccccc1Cl	-4	-2	-7	-7	·	·
N#CC(C#N)=Cc1ccc(C=C(C#N)C#N)cc1	-17	·	·	-4	·	·
O=[N+]([O-])c1cnc[nH]1	·	·	10	·	·	·
CCNC(=O)NC(=O)C(C)OC(=O)c1c(C)nn(Cc2ccccc2Cl)c1Cl (stereo unspecified)	-6	-3	-5	-4	·	·
c1cncc(CNC2CCCCC2)c1	·	·	-2	·	·	·
Oc1c(Br)c(Br)c(Br)c(Br)c1Br	·	·	73*	·	23	55*
COC(=O)c1cn(C(=O)c2cccc3ccccc23)c2ccccc12	-16	·	-2	-11	·	·
Oc1ccc2c3c1O[C@H]1c4[nH]c5ccccc5c4C[C@@]4(O)C(C2)N(CC2CC2)CC[C@]314	13	0	66*	17	·	·
CN1CCN(c2ccc3c(c2)S(=O)(=O)c2ccccc2C3=O)CC1	·	·	85*	·	63*	84*
SMILES	Mcl1-Bid inh	Bim-Mcl-1	MCL1-BIM inh	Mcl1 Noxa PPI	BCLXL inh confirm	MCL1 BIM confirm
CC1(O)CCN2C(=O)CCc3cccc1c32 (stereo unspecified)	·	·	66*	·	8	9
Cn1c(O)c(Cc2cccc(Cl)c2Cl)c(=O)n(C)c1=O	·	·	1	·	·	·
O=c1[nH]c(=O)n(CCc2ccccc2)c(O)c1C=NCc1ccc2c(c1)OCO2	67*	-1	-3	-103	·	·
CC[C@@H](CO)NC(=O)[C@@H]1C=C2c3cccc4c3c(cn4C)C[C@H]2N(C)C1	1	2	171*	19	29	42*
CCn1c(=O)cc(SCC(=O)N2CCC3(CC2)OCCO3)c2ccccc21	-29	0	-1	13	·	·
Cc1cc(N2CCCC2)ccc1C=C(C#N)C#N	-6	2	180*	-15	85*	108*
CCOc1ccc(-n2c(O)c(/C=C3\C=Nc4ccccc43)c(=O)[nH]c2=O)cc1	·	·	79*	·	6	-8
CCN(CC)c1ccc(C=C2C(=O)NC(=S)NC2=O)cc1	27	·	3	47	·	·
COc1ccc(N/N=C/c2c(O)n(-c3ccc(C)c(C)c3)c(=O)[nH]c2=O)cc1	-1	27	54*	19	11	5
CN1C(=O)N(C)C(=O)C2(Cc3c(ccc4ccccc34)N(C)C2)C1=O	-74	-1	4	51*	·	·
CNc1ccc2nc3ccccc3[n+](C)c2c1	·	·	185*	·	118*	169*
COP(=O)(CC(=O)O)c1ccccc1 (stereo unspecified)	-15	95*	0	0	·	·
COC(=O)C1=C(c2cccc(C#N)c2)C[C@@H]2CC[C@H]1N2C(=O)NCCCOC(C)C	·	·	2	·	·	·
C=C(c1ccccc1)P(=O)(O)O	14	-5	-4	30	·	·
CCC(CO)NC(=O)C1C=C2c3cccc4[nH]cc(c34)CC2N(C)C1 (stereo unspecified)	-143	·	47*	17	96*	111*
O=C(O)Cn1cc(/C=C2\C(=O)NC(=O)N(c3ccc(Cl)cc3)C2=O)c2ccccc21	·	·	-20	·	·	·
COc1cc(C=C2C(=O)NC(=O)NC2=O)ccc1OS(=O)(=O)c1ccccc1[N+](=O)[O-]	·	·	13	·	·	·
COC(=O)C1=C(c2ccc(-c3ccccc3)c(F)c2)C[C@@H]2CC[C@H]1N2C(=O)N1CCOCC1	·	·	-3	·	·	·
Cn1cc(/C=C2\C(=O)NC(=O)N(c3ccccc3)C2=O)c2ccccc21	·	·	182*	·	60*	64*
COc1ccc(OC)c(N2Cc3ccccc3C2=N)c1	-3	3	-1	17	·	·
COc1ccc(C(=O)CC2(CC(=O)c3ccc(OC)cc3)C(=O)N(C)C(=O)N(C)C2=O)cc1	-24	0	7	-6	·	·
C=CCC1(CN2CCCC2=O)C(=O)NC(=O)NC1=O	-2	-1	2	8	·	·
O=C(O)CCC(=O)NCCC1=c2ccccc2=N/C1=C\c1c(O)n(Cc2ccc(F)cc2)c(=S)[nH]c1=O	100*	·	8	104*	·	·
CN1CC=C2C(C#N)=C(N)C(C#N)(C#N)C(c3ccncc3)C2C1 (stereo unspecified)	·	8	164*	·	37*	50*

Screens (PubChem)
